The panel holds about 79,000 compounds, 15% with a hit somewhere; the sample as a whole holds those more often. Activity calls are given as the source filed them. No stated cut-off is given here; in the data, active means growth inhibition above about 70%; inactive means the rest.
Test: NCI Yeast Anticancer Drug Screen. Data for the wt1 strain (AID 149);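 further: 0% = growth of vehicle-treated wt1 cultures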
Conditions: S. cerevisiae wt1 strain (SPY 50644) growth inhibition, stronger effect = higher value
Method: Growth inhibition of yeast strains with defined genetic alterations is measured as a screen for potential anti-cancer activity. Selected strains with alterations in DNA damage repair or cell cycle control were exposed to compounds and growth inhibition was measured relative to vehicle treated controls. The strain used in this assay is wt1

Measured: growth inhibition

CCN(CC)CCNc1ccc2ncn3c4cc(OC)c(OC)c(=O)c4c(O)c1c23
inactive: at 1.2 µM -82% | at 3.7 µM 1% | at 11.0 µM 2% | at 33.0 µM 4% | at 100.0 µM 6%

O=C1NC(=O)c2ccc([N+](=O)[O-])c3cccc1c23
inactive: at 1.2 µM -12% | at 3.7 µM 32% | at 11.0 µM 25% | at 33.0 µM 24% | at 100.0 µM 36%

S=C1SCN(C2CCCCC2)CN1C1CCCCC1
inactive: at 1.2 µM -21% | at 3.7 µM -29% | at 11.0 µM -29% | at 33.0 µM -21% | at 100.0 µM 40%

O=C(c1ccc([N+](=O)[O-])cc1)C1N=NCC1c1ccccc1 (stereo not given)
inactive: at 1.2 µM 2% | at 3.7 µM 1% | at 11.0 µM 4% | at 33.0 µM 1% | at 100.0 µM 9%

Cc1cccc[n+]1C1CCc2c(ccc3ccccc23)C1=O (stereo not given)
inactive: at 1.2 µM -2% | at 3.7 µM -4% | at 11.0 µM -1% | at 33.0 µM -3% | at 100.0 µM 13%

CCOC(=O)C#Cc1ccc([N+](=O)[O-])cc1
inactive: at 1.2 µM 2% | at 3.7 µM 1% | at 11.0 µM 3% | at 33.0 µM 8% | at 100.0 µM 25%

O=C(O)Cc1cc(F)ccc1C(=O)O
inactive: at 1.2 µM 3% | at 3.7 µM 7% | at 11.0 µM 13% | at 33.0 µM 16% | at 100.0 µM 25%

Cc1nc2ccc(N=NN(C)C)cc2[nH]1
inactive: at 1.2 µM 13% | at 3.7 µM 6% | at 11.0 µM 7% | at 33.0 µM 25%
active: at 100.0 µM 98%
